What was measured:
[1] = test system: Vero E6 infected with SARS-CoV-2; experiment: morphology score (similarity to uninfected cells); higher = more like uninfected cells; details: 24 h
[2] = test system: Vero E6 infected with SARS-CoV-2; experiment: SARS-CoV-2 infection rate relative to infected DMSO; higher = more infection, active = 60 or less; details: 24 h

With N#CC(Cc1ccc(O)cc1)c1ccc(O)cc1 (centres undefined) [diarylpropionitrile] (10 µM) the morphology score [1] was 0.138 and the SARS-CoV-2 infection rate [2] was 99% (inactive).

For COc1c(C)cnc(Cn2cnc3c(Cl)nc(N)nc32)c1C (10 µM), the morphology score [1] was 0.256 and the SARS-CoV-2 infection rate [2] was 98.5% (inactive).

With O=c1ccc2ccccc2o1 [coumarin] (10 µM) the morphology score [1] was 0.114 and the SARS-CoV-2 infection rate [2] was 89.5% (inactive).

In the case of CCN1C[C@H](C)n2c(c(O)c3c(=O)n(Cc4ccc(F)c(Cl)c4)nc(C(=O)NC)c32)C1=O (10 µM), the morphology score [1] is reported as 0.0188 and the SARS-CoV-2 infection rate [2] is reported as 97.5% (inactive).

With c1ccc2c(c1)Sc1ccccc1N2C[C@H]1CN2CCC1CC2 [levomequitazine] (10 µM) the morphology score [1] was 0.0894 and the SARS-CoV-2 infection rate [2] was 86% (inactive).

With CCN(CC)Cc1nccn1-c1ccc([N+](=O)[O-])cc1C(=O)c1ccccc1Cl [nizofenone] (10 µM) the morphology score [1] was 0.148 and the SARS-CoV-2 infection rate [2] was 98% (inactive).

For N=C(N)NC(=O)c1nc(Cl)c(N)nc1N [amiloride] (10 µM), the morphology score [1] was 0.1 and the SARS-CoV-2 infection rate [2] was 98% (inactive).

For Cc1nnc(C(=O)NC(C)(C)c2nc(C(=O)NCc3ccc(F)cc3)c(O)c(=O)n2C)o1 [raltegravir] (10 µM), the morphology score [1] was 0.324 and the SARS-CoV-2 infection rate [2] was 110% (inactive).

For NCC(CC(=O)O)c1ccc(Cl)cc1 (centres undefined) [baclofen] (10 µM), the morphology score [1] was 0.138 and the SARS-CoV-2 infection rate [2] was 109% (inactive).

With NCC1CC(=O)N(Cc2ccccc2)C1 (centres undefined) [nebracetam] (10 µM) the morphology score [1] was 0.0779 and the SARS-CoV-2 infection rate [2] was 102% (inactive).

In the case of CCn1cc(C(=O)O)c(=O)c2cc3c(cc21)OCO3 [oxolinic-acid] (10 µM), the morphology score [1] is reported as 0.162 and the SARS-CoV-2 infection rate [2] is reported as 96% (inactive).

With O=C1Cc2c([nH]c3ccc(Br)cc23)-c2ccccc2N1 [kenpaullone] (10 µM) the morphology score [1] was 0.533 and the SARS-CoV-2 infection rate [2] was 69.5% (inactive).

With CC1=CC(=C(c2ccc(N)cc2)c2ccc(N)cc2)C=CC1=N [basic-fuchsin] (0.833333 µM) the morphology score [1] was 0.163 and the SARS-CoV-2 infection rate [2] was 97.5% (inactive).

In the case of O=C1CCc2ccc(OCCCCN3CCN(c4cccc(Cl)c4Cl)CC3)cc2N1 [aripiprazole] (10 µM), the morphology score [1] is reported as -0.0119 and the SARS-CoV-2 infection rate [2] is reported as 103% (inactive).

For COc1ccc(C(=O)N2CCCc3cc(C4=NNC(=O)SC4C)ccc32)cc1OC (centres undefined) (0.833333 µM), the morphology score [1] was -0.177 and the SARS-CoV-2 infection rate [2] was 109% (inactive).

For CCC(C)(C)C(=O)O[C@H]1C[C@@H](C)C=C2C=C[C@H](C)[C@H](CC[C@@H]3C[C@@H](O)CC(=O)O3)[C@H]21 [simvastatin] (0.833333 µM), the morphology score [1] was -0.0774 and the SARS-CoV-2 infection rate [2] was 26.5% (active).

With O=c1c2ccccc2nc2n1CCc1c-2[nH]c2ccccc12 [rutaecarpine] (10 µM) the morphology score [1] was 0.246 and the SARS-CoV-2 infection rate [2] was 105% (inactive).

In the case of N=C(NCCC[C@H](N)C(=O)O)N[N+](=O)[O-] [NG-nitro-arginine] (10 µM), the morphology score [1] is reported as -0.0213 and the SARS-CoV-2 infection rate [2] is reported as 108% (inactive).

In the case of CCCCOc1cc(C(=O)OCCN(CC)CC)ccc1N [oxybuprocaine] (10 µM), the morphology score [1] is reported as 0.0894 and the SARS-CoV-2 infection rate [2] is reported as 114% (inactive).

With Cc1c(O)c(=O)ccn1C [deferiprone] (10 µM) the morphology score [1] was -0.123 and the SARS-CoV-2 infection rate [2] was 98% (inactive).

CN[C@@H]1[C@@H](O)[C@@H](O[C@@H]2[C@@H](O)[C@H](O[C@H]3O[C@H](CN)[C@@H](O)[C@H](O)[C@H]3O)[C@@H](N)C[C@H]2NC(=O)[C@@H](O)CN)OC[C@]1(C)O [isepamicin] (10 µM) was tested, and the morphology score [1] was 0.0671 and the SARS-CoV-2 infection rate [2] was 109% (inactive).

In the case of [O-][n+]1ccccc1[S-].[O-][n+]1ccccc1[S-].[Zn+2] [pyrithione-zinc] (10 µM), the morphology score [1] is reported as 0.0399 and the SARS-CoV-2 infection rate [2] is reported as 91.5% (inactive).

O=C(O)/C=C\c1c[nH]cn1 [cis-Urocanic acid] (10 µM) was tested, and the morphology score [1] was 0.143 and the SARS-CoV-2 infection rate [2] was 104% (inactive).

CCCCCCCCCCCCCCCC[n+]1ccccc1 [cetylpyridinium] (0.833333 µM) was tested, and the morphology score [1] was 0.0939 and the SARS-CoV-2 infection rate [2] was 86% (inactive).

With CC(C)(O)C(=O)Nc1ccc([N+](=O)[O-])c(C(F)(F)F)c1 [2-hydroxyflutamide] (10 µM) the morphology score [1] was 0.0933 and the SARS-CoV-2 infection rate [2] was 108% (inactive).

Cc1c2oc3c(C)ccc(C(=O)N[C@@H]4C(=O)N[C@H](C(C)C)C(=O)N5CCC[C@H]5C(=O)N(C)CC(=O)N(C)[C@@H](C(C)C)C(=O)O[C@@H]4C)c3nc-2c(C(=O)N[C@@H]2C(=O)N[C@H](C(C)C)C(=O)N3CCC[C@H]3C(=O)N(C)CC(=O)N(C)[C@@H](C(C)C)C(=O)O[C@@H]2C)c(N)c1=O [dactinomycin] (10 µM) was tested, and the morphology score [1] was -0.16 and the SARS-CoV-2 infection rate [2] was 109% (inactive).

Cc1cc(/C=C/c2ccc3cc(N(C)C)ccc3[n+]2C)c(C)n1-c1ccccc1 [pyrvinium-pamoate] (10 µM) was tested, and the morphology score [1] was -0.0751 and the SARS-CoV-2 infection rate [2] was 113% (inactive).

Reference: the supplement of paper PMC13380429
